The campaign covered roughly 310,000 compounds. About 14,000 (4.5%) showed an effect of 50% or more. The effect is printed as a negative number. This is one part of a sample in which strong results are shown more often than they occur.
Target: human ether-à-go-go-related gene (hERG) potassium channel (human, UniProt Q12809)
Test: primary screen, population patch clamp on CHO cells stably expressing hERG; higher = less effect of the substance
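Further: peak tail current of the secondary pulse compared with the same well before compound.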

Chain of human ether-à-go-go-related gene (hERG) potassium channel (Q12809 whole entry, looked up): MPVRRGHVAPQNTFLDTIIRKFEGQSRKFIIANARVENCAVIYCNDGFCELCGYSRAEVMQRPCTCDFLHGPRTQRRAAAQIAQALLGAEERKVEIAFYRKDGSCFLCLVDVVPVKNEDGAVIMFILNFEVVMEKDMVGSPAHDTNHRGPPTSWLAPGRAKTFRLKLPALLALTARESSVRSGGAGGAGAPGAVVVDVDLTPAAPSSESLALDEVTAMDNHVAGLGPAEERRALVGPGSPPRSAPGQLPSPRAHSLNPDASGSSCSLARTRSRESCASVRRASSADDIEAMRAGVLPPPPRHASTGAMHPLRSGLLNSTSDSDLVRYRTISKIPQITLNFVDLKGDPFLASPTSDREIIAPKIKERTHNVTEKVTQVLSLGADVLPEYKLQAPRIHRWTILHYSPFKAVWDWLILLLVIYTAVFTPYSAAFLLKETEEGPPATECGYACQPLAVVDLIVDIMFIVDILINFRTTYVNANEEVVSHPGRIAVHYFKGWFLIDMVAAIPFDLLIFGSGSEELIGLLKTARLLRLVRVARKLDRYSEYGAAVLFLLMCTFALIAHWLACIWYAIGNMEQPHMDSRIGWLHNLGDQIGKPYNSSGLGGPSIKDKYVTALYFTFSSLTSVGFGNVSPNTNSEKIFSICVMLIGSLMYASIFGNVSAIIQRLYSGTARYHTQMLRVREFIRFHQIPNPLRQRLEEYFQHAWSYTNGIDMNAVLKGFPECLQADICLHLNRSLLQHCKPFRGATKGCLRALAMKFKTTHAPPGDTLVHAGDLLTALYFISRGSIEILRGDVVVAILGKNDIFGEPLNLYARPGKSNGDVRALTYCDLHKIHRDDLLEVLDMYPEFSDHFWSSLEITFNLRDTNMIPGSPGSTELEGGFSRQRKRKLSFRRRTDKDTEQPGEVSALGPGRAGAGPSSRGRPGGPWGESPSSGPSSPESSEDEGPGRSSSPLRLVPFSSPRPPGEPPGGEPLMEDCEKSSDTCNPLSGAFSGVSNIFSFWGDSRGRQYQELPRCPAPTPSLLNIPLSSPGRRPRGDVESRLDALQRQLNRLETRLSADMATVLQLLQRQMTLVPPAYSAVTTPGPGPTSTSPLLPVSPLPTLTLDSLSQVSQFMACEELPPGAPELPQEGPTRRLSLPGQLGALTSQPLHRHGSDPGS

Compound | hERG current change (%, negative = inhibition) at 10uM
Cc1sc2nc(SCc3ccccc3)n(Cc3ccco3)c(=O)c2c1C | -2.09%
Cc1ccc(N2CCN(C(=O)Nc3cccc([N+](=O)[O-])c3)CC2C)cc1 (stereo not drawn) | -78.3%
Cc1ccsc1C(=O)C1CCCN(Cc2cnn(C)c2)C1 (stereo not drawn) | 12%
Nc1nonc1-n1nnc(C(=O)N/N=C/c2cccc(Cl)c2)c1CSc1ccc(Cl)cc1 | 23.9%
O=C(C1=C[C@@H](c2ccccc2)C[C@@H](OCCCCO)O1)N1CCN(Cc2ccc3c(c2)OCO3)CC1 | -55.2%
O=C(CC1NCCc2ccccc21)Nc1ccc(Oc2ccccc2)cc1 (stereo not drawn) | -15%
O=C(CCn1c(=O)c2ccccc2n(Cc2ccccc2)c1=O)NCc1ccc2c(c1)OCO2 | -4.33%
CCOc1ccc(N2CC(C(=O)N3CCN(c4ccccn4)CC3)CC2=O)cc1 (stereo not drawn) | -59%
COc1cc(NS(=O)(=O)c2c(C)[nH]c(C)c2C(=O)N2CCCCC2)cc(OC)c1OC | 5.18%
COc1ccc(CNC(=O)CSc2n[nH]c(N)n2)cc1 | 20.1%
CCOC(=O)c1sc(NC(=O)c2ccc(S(=O)(=O)N3CCOCC3)cc2)nc1-c1ccccc1 | -27.6%
COc1ccc(F)cc1C(=O)C1CCCN(Cc2c[nH]c3ccccc23)C1 (stereo not drawn) | -63.8%
O=C(Nc1ccccc1N1CCCCC1)c1ccccc1F | -14.5%
CCCc1cc(N2CCCC2)n2nc(C)c(-c3ccccc3)c2n1 | 8.36%
CC1CCCCN1CCCNC(=O)c1cc(Br)c(Br)[nH]1 (stereo not drawn) | -64.9%
COc1ccc(C(=O)NCC(=O)N2CCN(c3ccc(F)cc3)CC2)cc1 | -1.94%
CCOC(=O)c1[nH]ncc1CN1CCN(Cc2ccc(C)cc2)C(CCO)C1 (stereo not drawn) | -38.8%
Cc1ccc(N2C(=O)NC(=O)/C(=C\c3ccoc3)C2=O)cc1 | 22%
CCN[C@H]1CN(CCCOC)S(=O)(=O)c2sc(S(N)(=O)=O)cc21 | 2.51%
CCCCC(CC)CNC(=O)C1CCCN(S(=O)(=O)c2cnc[nH]2)C1 (stereo not drawn) | 3.45%
COc1ccc(-c2[nH]ncc2Oc2ccccc2OC)c(O)c1 | -11.3%
O=c1[nH]c2cc3c(cc2cc1CN(Cc1cccnc1)C(=S)NCc1ccco1)OCCO3 | -5.62%
COc1cc(C2c3c(oc4c(C)cc(C)cc4c3=O)C(=O)N2Cc2cccnc2)ccc1O (stereo not drawn) | 5.03%
CN(C)CCCN(C(=O)c1ccc(S(=O)(=O)N2CCc3ccccc32)cc1)c1nc2ccc(Cl)cc2s1.Cl | 10.5%
